Reference: PubChem BioAssay (NCATS)
Records with an inconclusive call do not appear. A call without a number means that no potency is given here. Activity calls are given as the source filed them. Calls come from the whole dose curve; as a rule, active = well fitted inhibition curve with a large enough effect; inconclusive = small, poorly fitted or top-dose-only effect; inactive = flat fitted curve, though single readings scatter.

How the values were obtained:
Experiment in all cases: qHTS profiling for inhibitors of Plasmodium falciparum proliferation (AID 504749); note: nearly all actives have a fitted effect of over 60% in size
Details in all cases: P. falciparum in erythrocytes, SYBR Green DNA, 72 h; series mostly up to 28.7 µM
[1] = tested on: CP260
How it was run: (§1)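 In a 72 h erythrocytic culture (37 C, humidified, 5% CO2) at 2.5% hematocrit and 0.3% starting parasitemia, compounds were tested; SYBR Green I in detergent lysis buffer stained parasite DNA overnight.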

[2] = tested on: CP262
How it was run: as §1

[3] = tested on: CP265
How it was run: as §1

[4] = tested on: CP266
How it was run: as §1

[5] = tested on: CP268
How it was run: as §1

[6] = tested on: CP269
How it was run: as §1

[7] = tested on: CP286
How it was run: as §1

[8] = tested on: CP291
How it was run: as §1

[9] = tested on: CP297
How it was run: as §1

[10] = tested on: CP305
How it was run: as §1

[11] = tested on: CP315
How it was run: as §1

[12] = tested on: CP325
How it was run: as §1

[13] = tested on: CP329
How it was run: as §1

[14] = tested on: CP335
How it was run: as §1

[15] = tested on: DFO2036
How it was run: as §1

[16] = tested on: DIV14
How it was run: as §1

[17] = tested on: DIV17
How it was run: as §1

[18] = tested on: DIV30
How it was run: as §1

[19] = tested on: Dd2
How it was run: as §1

[20] = tested on: ECU
How it was run: as §1
Potency is the fitted concentration of half-maximal effect.

SMILES: CC(=O)OC1CN2CCC1CC2 (configuration not stated)
- Potency [1]: inactive
- Potency [2]: inactive
- Potency [3]: inactive
- Potency [4]: inactive
- Potency [5]: inactive
- Potency [6]: inactive
- Potency [7]: inactive
- Potency [8]: inactive
- Potency [9]: inactive
- Potency [10]: inactive
- Potency [11]: inactive
- Potency [12]: inactive
- Potency [13]: inactive
- Potency [14]: inactive
- Potency [15]: inactive
- Potency [16]: inactive
- Potency [17]: inactive
- Potency [18]: inactive
- Potency [19]: inactive
- Potency [20]: inactive

SMILES: O=C(NCNC(=O)NC1C(=O)NC(=O)N1CO)NC1C(=O)NC(=O)N1CO (configuration not stated)
- Potency [1]: inactive
- Potency [2]: inactive
- Potency [3]: inactive
- Potency [4]: inactive
- Potency [6]: inactive
- Potency [7]: inactive
- Potency [8]: inactive
- Potency [9]: inactive
- Potency [10]: inactive
- Potency [11]: inactive
- Potency [12]: inactive
- Potency [13]: inactive
- Potency [14]: inactive
- Potency [15]: inactive
- Potency [16]: inactive
- Potency [17]: inactive
- Potency [18]: inactive
- Potency [19]: inactive
- Potency [20]: inactive

SMILES: CC1CCC(C(C)C)C(OC(=O)c2ccccc2N)C1 (configuration not stated)
- Potency [1]: inactive
- Potency [2]: inactive
- Potency [3]: inactive
- Potency [4]: inactive
- Potency [5]: inactive
- Potency [6]: inactive
- Potency [7]: inactive
- Potency [8]: inactive
- Potency [9]: inactive
- Potency [10]: inactive
- Potency [11]: inactive
- Potency [12]: inactive
- Potency [13]: inactive
- Potency [14]: inactive
- Potency [15]: inactive
- Potency [17]: inactive
- Potency [18]: inactive
- Potency [20]: inactive

SMILES: O=C(NC(=O)c1c(F)cccc1F)Nc1ccc(Cl)c(Oc2ncc(C(F)(F)F)cc2Cl)c1
- Potency [1]: inactive
- Potency [2]: inactive
- Potency [3]: inactive
- Potency [4]: inactive
- Potency [5]: inactive
- Potency [6]: inactive
- Potency [7]: inactive
- Potency [8]: inactive
- Potency [9]: inactive
- Potency [10]: inactive
- Potency [11]: inactive
- Potency [12]: inactive
- Potency [13]: inactive
- Potency [14]: inactive
- Potency [15]: inactive
- Potency [16]: inactive
- Potency [17]: inactive
- Potency [18]: inactive
- Potency [19]: inactive
- Potency [20]: inactive

SMILES: CN1C2CCC1CC(OC(c1ccccc1)c1ccc(Cl)cc1)C2 (configuration not stated)
- Potency [1]: 7.94 µM (active)
- Potency [2]: 5.36 µM (active)
- Potency [3]: 8.91 µM (active)
- Potency [4]: 13.5 µM (active)
- Potency [5]: 9.53 µM (active)
- Potency [6]: 9.53 µM (active)
- Potency [7]: 5.01 µM (active)
- Potency [8]: 12 µM (active)
- Potency [9]: 8.49 µM (active)
- Potency [10]: 12 µM (active)
- Potency [12]: 9.53 µM (active)
- Potency [13]: 13.5 µM (active)
- Potency [14]: 6.01 µM (active)
- Potency [15]: 11.2 µM (active)
- Potency [16]: 7.57 µM (active)
- Potency [17]: 7.57 µM (active)
- Potency [18]: 7.57 µM (active)
- Potency [19]: 10 µM (active)
- Potency [20]: 6.31 µM (active)

SMILES: C=CCN=C=S
- Potency [1]: inactive
- Potency [2]: inactive
- Potency [3]: inactive
- Potency [4]: inactive
- Potency [7]: inactive
- Potency [12]: inactive
- Potency [14]: inactive
- Potency [15]: inactive
- Potency [16]: inactive
- Potency [19]: inactive
- Potency [20]: inactive

SMILES: O=C1CN=C(c2ccccc2)c2cc(Cl)ccc2N1CC1CC1
- Potency [2]: inactive
- Potency [3]: inactive
- Potency [4]: inactive
- Potency [5]: inactive
- Potency [6]: inactive
- Potency [8]: inactive
- Potency [9]: inactive
- Potency [10]: inactive
- Potency [11]: inactive
- Potency [12]: inactive
- Potency [13]: inactive
- Potency [15]: inactive
- Potency [16]: inactive
- Potency [18]: inactive
- Potency [19]: inactive
- Potency [20]: inactive

SMILES: COc1ccc2c3c1O[C@H]1C(=O)CC[C@H]4[C@@H](C2)N(C)CC[C@]314
- Potency [1]: inactive
- Potency [2]: inactive
- Potency [3]: inactive
- Potency [5]: inactive
- Potency [6]: inactive
- Potency [7]: inactive
- Potency [8]: inactive
- Potency [9]: inactive
- Potency [10]: inactive
- Potency [11]: inactive
- Potency [12]: inactive
- Potency [13]: inactive
- Potency [14]: inactive
- Potency [15]: inactive
- Potency [16]: inactive
- Potency [17]: inactive
- Potency [18]: inactive
- Potency [19]: inactive
- Potency [20]: inactive

SMILES: CN1CCCC(=C(c2cccs2)c2cccs2)C1
- Potency [4]: inactive
- Potency [6]: inactive
- Potency [11]: inactive
- Potency [17]: 6.75 µM (active)
- Potency [19]: 11.2 µM (active)
- Potency [20]: inactive

SMILES: CCC(C)(S(=O)(=O)CC)S(=O)(=O)CC
- Potency [2]: inactive
- Potency [3]: inactive
- Potency [4]: inactive
- Potency [5]: inactive
- Potency [6]: inactive
- Potency [7]: inactive
- Potency [8]: inactive
- Potency [9]: inactive
- Potency [10]: inactive
- Potency [11]: inactive
- Potency [12]: inactive
- Potency [13]: inactive
- Potency [14]: inactive
- Potency [15]: inactive
- Potency [16]: inactive
- Potency [17]: inactive
- Potency [18]: inactive
- Potency [19]: inactive
- Potency [20]: inactive

SMILES: F/C(COc1ccc2c(c1)[nH]c1ccccc12)=C1/CN2CCC1CC2
- Potency [1]: 5.62 µM (active)
- Potency [2]: inactive
- Potency [3]: 8.91 µM (active)
- Potency [7]: 7.08 µM (active)
- Potency [12]: inactive
- Potency [15]: 11.2 µM (active)
- Potency [16]: 4.26 µM (active)
- Potency [17]: 6.75 µM (active)
- Potency [18]: 10.7 µM (active)
- Potency [19]: 5.62 µM (active)

SMILES: N#CC(C#N)=Cc1cc(O)c(O)c(O)c1
- Potency [1]: 6.31 µM (active)
- Potency [2]: 15.1 µM (active)
- Potency [4]: 16.9 µM (active)
- Potency [6]: 10.7 µM (active)
- Potency [7]: 10 µM (active)
- Potency [9]: 15.1 µM (active)
- Potency [14]: 6.75 µM (active)
- Potency [16]: 13.5 µM (active)
- Potency [17]: 10.7 µM (active)
- Potency [19]: 6.31 µM (active)
- Potency [20]: inactive

SMILES: CCC1(c2ccccc2)C(=O)NC(=O)N(C)C1=O (configuration not stated)
- Potency [2]: inactive
- Potency [4]: inactive
- Potency [5]: inactive
- Potency [7]: inactive
- Potency [8]: inactive
- Potency [9]: inactive
- Potency [11]: inactive
- Potency [12]: inactive
- Potency [13]: inactive
- Potency [15]: inactive
- Potency [18]: inactive
- Potency [19]: inactive

SMILES: CCOP(=O)(OCC)O/C(=C/Cl)c1ccc(Cl)cc1Cl
- Potency [2]: inactive
- Potency [4]: inactive
- Potency [5]: inactive
- Potency [6]: inactive
- Potency [7]: inactive
- Potency [9]: inactive
- Potency [10]: inactive
- Potency [11]: inactive
- Potency [12]: inactive
- Potency [13]: inactive
- Potency [15]: inactive
- Potency [19]: inactive
- Potency [20]: inactive

SMILES: COC([CH2][Hg])CNC(=O)c1ccccc1OCC(=O)O (configuration not stated)
- Potency [2]: inactive
- Potency [3]: inactive
- Potency [4]: inactive
- Potency [5]: inactive
- Potency [6]: inactive
- Potency [7]: inactive
- Potency [8]: inactive
- Potency [9]: inactive
- Potency [10]: inactive
- Potency [11]: inactive
- Potency [12]: inactive
- Potency [13]: inactive
- Potency [14]: inactive
- Potency [15]: inactive
- Potency [16]: inactive
- Potency [17]: inactive
- Potency [18]: inactive
- Potency [19]: inactive
- Potency [20]: inactive
